About 83,000 compounds went through this panel and 20% of them were active in at least one assay; those are over-represented in the sample as a whole.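 For each line, cells grew in 96-well plates with the test compound present at a single concentration for 48 hours.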 A number with no mark means an inactive call. Active and inactive are the calls of the source. How the source made its calls: active means growth percent below 10; inactive means the rest.
Key:
Test in all cases: NCI-60 one-dose screen, 48 h (100 = growth as untreated, 0 = no growth, -100 = all killed)
SR leukemia = conditions: 10 µM
RPMI-8226 leukemia = conditions: 10 µM
OVCAR-8 ovarian = conditions: 10 µM
OVCAR-5 ovarian = conditions: 10 µM
OVCAR-4 ovarian = conditions: 10 µM
SK-OV-3 ovarian = conditions: 10 µM
OVCAR-3 ovarian = conditions: 10 µM
NCI/ADR-RES ovarian = conditions: 10 µM
T-47D breast = conditions: 10 µM
BT-549 breast = conditions: 10 µM
MDA-MB-435 melanoma = conditions: 10 µM
HCT-116 colon = conditions: 10 µM
HCC-2998 colon = conditions: 10 µM
KM12 colon = conditions: 10 µM
IGROV1 ovarian = conditions: 10 µM
HS 578T breast = conditions: 10 µM
SW-620 colon = conditions: 10 µM
MCF7 breast = conditions: 10 µM unless noted

Structure (SMILES)	growth (SR leukemia)	growth (RPMI-8226 leukemia)	growth (OVCAR-8 ovarian)	growth (OVCAR-5 ovarian) [%]	growth (OVCAR-4 ovarian)	growth (SK-OV-3 ovarian)	growth (OVCAR-3 ovarian)	growth (NCI/ADR-RES ovarian)	growth (T-47D breast)	growth (BT-549 breast)	growth (MDA-MB-435 melanoma)	growth (HCT-116 colon)	growth (HCC-2998 colon)	growth (KM12 colon)	growth (IGROV1 ovarian)	growth (HS 578T breast)	growth (SW-620 colon)	growth (MCF7 breast)
CC(=O)OC(C(=O)O)c1ccccc1 (stereo not given)	104%	88.2%	102%	105	118%	117%	120%	108%	118%	122%	105%	108%	96.3%	106%				
COc1cc(C(=O)NC(=S)Nc2ccc3ccccc3c2)cc(OC)c1OC	87.4%	88.9%	104%	99.9			107%	51.5%	91.2%	121%		104%	99.5%	95.5%	95.5%	94.5%	74%	93.2%
COc1cc(C2NC(=O)C(C#N)=C(Nc3cccc(C)c3)S2)ccc1O (stereo not given)	107%	81.4%	105%	111	102%	103%	106%	110%	93.5%	101%	104%	103%	106%	104%		96.5%	104%	92.9%
CCC(O)CC(CC)CO (stereo not given)	108%	111%	104%	104		115%	130%	110%	115%		114%	100%	109%	128%	114%	130%	110%	97.8%
CCCC(=O)Nc1ccc2c(c1)CN1C(=O)c3ccccc3C1=N2	103%	106%	98.2%		107%	110%	102%	99.5%	101%	107%	106%	102%	85.4%	97.5%	111%	119%	105%	96%
CCCCC1C(=O)N(c2ccccc2)N(c2ccccc2)C1=O	103%	96.6%	103%		117%	105%	115%	103%	109%	98.8%	108%	102%	109%	109%	106%	114%	106%	115%
CCOc1ccc(/C=N/N=C(N)N)cc1OCC	76.3%	101%	106%	101		106%	107%	109%	88.4%		99%	95.8%	101%	108%	95.9%			82.3%
Cc1c(C(=O)O)c(=O)n(-c2ccccc2)n1C	123%	107%	103%	110		107%	141%	101%	98.8%	114%	107%	113%	106%	120%	117%			112%
CC[N+](C)(CC)CCO	104%	102%	94.3%	100		103%	108%	105%	93.4%	99.9%	100%	105%	102%	110%	104%	107%	100%	103%
O=C1N(C[P+](c2ccccc2)(c2ccccc2)c2ccccc2)CCCN1C[P+](c1ccccc1)(c1ccccc1)c1ccccc1	89%	115%	99.5%	110	107%		101%	111%		103%	105%	97%		111%	98%	99.8%	109%	98.7%
CC(C)(O)C#CC#CC(C)(C)O	97.9%	92.1%	99.2%	97.8	104%			96.9%		93.7%	103%	96.5%	96.4%	108%	102%	100%	104%	101%
N#CCCN(CCCN1CCOCC1)CN1C(=O)c2ccccc2C1=O	71.8%	108%	111%	106			120%	109%	96%	128%	108%	109%	101%	112%	102%	113%		95.8%
CCN1C(=O)/C(=C/C=C/N(C)c2ccccc2)SC1=S	73.4%	86.8%	69.2%	102		41.3%	81.4%	81.5%	79.8%	80.5%	93.9%	95.1%	93.6%	106%		58.6%	106%	88.6%
Cc1nc2ccccc2c(C(=O)O)c1O	95.6%	179%	102%	91.4	116%	95.3%	113%	94.5%	91.3%		112%	88.3%	89%	120%		88.1%	110%	103%
O=C(c1ccc(Cl)cc1)c1ccccc1Cl	95.9%	82.8%	89.6%		97%	96.3%	118%		74.7%	91.7%	106%	87.9%	92.6%	119%	87.9%		121%	95.7%
O=C1C=CC2=C3c4cc(O)c(O)cc4CC3(O)COC2=C1O (stereo not given)	109%	90%	97.2%	104	110%	113%	123%	101%	113%		111%	99%	-35.6% (active)	114%		115%		98.1%
O=C(c1ccc(O)cc1)c1ccc(O)cc1	88.7%	107%	99.9%	105		114%	111%	110%	113%	122%	105%	95%	105%	100%	108%	107%	113%	113%
O=C(CCl)Nc1ccc2c(c1)C(=O)c1ccc(NC(=O)CCl)cc1C2=O	-27.1% (active)	-40.3% (active)	-23% (active)		-43% (active)	-9.68% (active)	-93.2% (active)	-53.8% (active)	-48.7% (active)	-91% (active)	-71.6% (active)	-79.8% (active)	-77.8% (active)	-72.2% (active)	-62.1% (active)	6.19% (active)	-61.7% (active)	-60.7% (active)
CC(C)=C(NC(=O)c1ccccc1)C(=O)O	95.4%	87.4%	104%	101	118%	112%	107%	111%	116%	110%	110%	117%	101%	99.6%				112%
Cc1ccc(/C(C#N)=C/c2ccc3c(c2)OCO3)cc1	25.5%	77%	94%	112		82.8%	73.8%	44.5%	64.1%	87.1%	-11.1% (active)	72.8%	74.3%	26.1%	72.4%	83.8%	32%	49.7%
